Results from article PMC5540273 (PLoS ONE, 2017).

Columns and labels:
Conditions in all cases: concentration: 1 μM, replicates: in singlicate; n = 1
TIE1 = test system: TIE1
TIE2 = test system: T1, TIE2
T1 construct: gene TEK

TLK1 = test system: TLK1
TLK2 = test system: TLK2
TNIK = test system: TNIK
TNK1 = test system: TNK1
TNK2 = test system: TNK2
TNNI3K = test system: TNNI3K
TRKA = test system: T2, TRKA
T2 construct: gene NTRK1

TRKB = test system: TRKB
TRKC = test system: T3, TRKC
T3 construct: gene NTRK3

TRPM6 = test system: TRPM6
TSSK1B = test system: TSSK1B
TSSK3 = test system: TSSK3
TTK = test system: TTK
TXK = test system: TXK
[1] = test system: TYK2(JH1domain-catalytic)
[2] = test system: TYK2(JH2domain-pseudokinase)
TYRO3 = test system: TYRO3
ULK1 = test system: ULK1
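Also: KINOMEscan kinase panel screen.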

Row | SMILES | %Inh (TIE1) | %Inh (TIE2) | %Inh (TLK1) | %Inh (TLK2) | %Inh (TNIK) | %Inh (TNK1) | %Inh (TNK2) | %Inh (TNNI3K) | %Inh (TRKA) | %Inh (TRKB) | %Inh (TRKC) | %Inh (TRPM6) | %Inh (TSSK1B) | %Inh (TSSK3) | %Inh (TTK) | %Inh (TXK) | %Inh [1] | %Inh [2] | %Inh (TYRO3) | %Inh (ULK1)
1 | CCc1nc(-c2cccc(N(C)S(=O)(=O)c3ccccc3)c2)c(-c2ccnc(Nc3ccc(N4CCN(C(C)=O)CC4)nc3)n2)s1 [GSK1645895] | 5% | 18% | 26% | 20% | 4% | 29% | 3% | 0% | 0% | 0% | 0% | 56% | 0% | 15% | 9% | 15% | 0% | 14% | 0% | 4%
2 | Cl.Fc1ccccc1COc1ccc(Nc2ncnc3ccc(-c4nnc(C(F)(F)F)o4)cc23)cc1Cl [GW424170] | 0% | 0% | 4% | 0% | 0% | 0% | 0% | 0% | 3% | 6% | 5% | 0% | 0% | 6% | 0% | 18% | 11% | 12% | 0% | 0%
3 | Cc1cccc(-c2nc(Nc3ccc4[nH]nnc4c3)c3ccccc3n2)n1 [GW867587] | 0% | 0% | 0% | 0% | 0% | 24% | 0% | 0% | 0% | 0% | 0% | 0% | 0% | 0% | 0% | 0% | 0% | 42% | 0% | 0%
4 | O=C(Nc1ccccc1F)NC1CCN(c2ccnc(Nc3ccc(F)cc3)n2)C1 (centres unmarked) [GSK1379722] | 0% | 0% | 0% | 0% | 0% | 0% | 27% | 0% | 0% | 32% | 22% | 0% | 12% | 31% | 7% | 16% | 23% | 20% | 0% | 0%
5 | CNc1nccc(-c2c(-c3ccc(F)cc3)ncn2CCCN2CCOCC2)n1 [SB-222516] | 0% | 0% | 0% | 0% | 0% | 4% | 0% | 0% | 0% | 19% | 38% | 0% | 12% | 12% | 0% | 9% | 18% | 16% | 17% | 13%
6 | O=C(CCO)NCCn1ccc2ncnc(Nc3ccc(Oc4cccc(C(F)(F)F)c4)c(Cl)c3)c21 | 0% | 0% | 0% | 0% | 0% | 0% | 0% | 0% | 0% | 0% | 0% | 0% | 0% | 2% | 0% | 0% | 0% | 0% | 0% | 0%
7 | Cl.Cn1ccc(-c2cccc(Nc3ccnc4cc(-c5nccs5)ccc34)c2)n1 [GW525701] | 0% | 0% | 13% | 3% | 50% | 0% | 33% | 0% | 0% | 60% | 43% | 0% | 3% | 6% | 0% | 14% | 30% | 49% | 0% | 0%
8 | O=C(Nc1n[nH]c2nc(-c3ccco3)c(Br)cc12)c1ccc(CN2CCCC2)cc1.O=C(O)[C@H](O)[C@@H](O)C(=O)O [SB-742352] | 0% | 0% | 3% | 0% | 14% | 38% | 0% | 12% | 18% | 0% | 0% | 0% | 0% | 0% | 0% | 2% | 0% | 0% | 0% | 13%
9 | COc1ccc(Nc2nccc(N3CCC(NC(=O)c4cccc(NC(C)=O)c4)C3)n2)cc1 (centres unmarked) [GSK1379732] | 0% | 0% | 0% | 0% | 0% | 0% | 7% | 7% | 37% | 40% | 43% | 0% | 14% | 11% | 8% | 5% | 36% | 30% | 0% | 0%
10 | COc1cc2ncnc(Nc3ccc(OCc4ccccc4Br)c(Cl)c3)c2cc1OC.Cl [GI261590] | 0% | 3% | 0% | 0% | 0% | 0% | 24% | 5% | 0% | 19% | 33% | 19% | 14% | 12% | 0% | 12% | 34% | 47% | 15% | 0%
